# Experimental data: paper PMC4336329 (PLoS ONE, 2015)
# Out of some 310,000 compounds screened, about 14,000 (4.5%) showed an effect of 50% or more. The effect is printed as a negative number. The entries come from a sample that favours strong results as a whole.
# Molecular target: human ether-à-go-go-related gene (hERG) potassium channel (human, UniProt Q12809)
# Test: primary screen, population patch clamp on CHO cells stably expressing hERG; higher = less effect of the substance
# 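Note: peak tail current of the secondary pulse compared with the same well before compound.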
# Chain of human ether-à-go-go-related gene (hERG) potassium channel (Q12809 whole entry, looked up): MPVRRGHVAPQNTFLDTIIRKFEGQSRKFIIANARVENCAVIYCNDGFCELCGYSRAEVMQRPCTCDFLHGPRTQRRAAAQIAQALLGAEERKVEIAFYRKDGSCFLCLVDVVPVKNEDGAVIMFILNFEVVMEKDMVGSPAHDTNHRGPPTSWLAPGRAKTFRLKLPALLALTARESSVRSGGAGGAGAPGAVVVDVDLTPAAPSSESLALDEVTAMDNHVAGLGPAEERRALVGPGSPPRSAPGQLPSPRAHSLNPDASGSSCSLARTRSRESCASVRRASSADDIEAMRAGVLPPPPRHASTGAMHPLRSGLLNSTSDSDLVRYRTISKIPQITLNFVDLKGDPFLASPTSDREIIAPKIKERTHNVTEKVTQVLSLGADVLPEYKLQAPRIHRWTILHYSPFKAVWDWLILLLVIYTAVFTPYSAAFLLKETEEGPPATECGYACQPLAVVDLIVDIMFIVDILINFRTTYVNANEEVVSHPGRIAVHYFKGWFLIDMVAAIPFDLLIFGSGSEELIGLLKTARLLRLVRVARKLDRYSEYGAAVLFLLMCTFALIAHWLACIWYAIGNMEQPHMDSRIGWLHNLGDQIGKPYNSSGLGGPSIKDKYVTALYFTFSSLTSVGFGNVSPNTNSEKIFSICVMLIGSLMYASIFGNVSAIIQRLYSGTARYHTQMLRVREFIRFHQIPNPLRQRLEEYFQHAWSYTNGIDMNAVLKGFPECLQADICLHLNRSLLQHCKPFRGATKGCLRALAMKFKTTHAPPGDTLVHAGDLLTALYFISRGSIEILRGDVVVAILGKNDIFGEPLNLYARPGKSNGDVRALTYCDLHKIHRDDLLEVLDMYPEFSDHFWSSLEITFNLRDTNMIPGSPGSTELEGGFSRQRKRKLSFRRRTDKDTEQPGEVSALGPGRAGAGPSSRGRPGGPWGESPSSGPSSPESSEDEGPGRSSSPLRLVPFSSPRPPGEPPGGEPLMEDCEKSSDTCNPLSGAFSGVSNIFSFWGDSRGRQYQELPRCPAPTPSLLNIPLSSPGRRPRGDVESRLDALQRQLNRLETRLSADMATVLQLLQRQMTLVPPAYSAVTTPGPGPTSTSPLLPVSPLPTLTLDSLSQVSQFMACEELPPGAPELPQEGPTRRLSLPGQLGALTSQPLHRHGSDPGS
row,Structure (SMILES),"hERG current change (%, negative = inhibition) at 10uM [%]"
1,Cn1c(CCN2CCN(c3ccccn3)CC2)nc2cc(NC(=O)COc3ccccc3)ccc21,-72.5
2,CCN(CC)S(=O)(=O)c1cccc(NC(=O)COc2ccc(C#N)cc2OC)c1,-72.4
3,CN1CCCN(Cc2nc(-c3ccc(Cl)cc3)no2)CC1,-72.6
4,CC(C)C[C@@H](COc1ccccc1)N1CCN(CC(C)C)CCC1=O,-48.5
5,O=C(c1ccco1)c1cn(CC(=O)N2CCCCC2)c2ccccc12,-6.34
6,CCOC(=O)N1CCN(CC(O)COc2ccc(CC)cc2)CC1.Cl (stereo not drawn),-31.2
7,Cc1cccc(N2CCN(C(=O)C3CC(=O)N(C4CCCC4)C3)CC2)c1C (stereo not drawn),-57.9
8,Cc1cc(C)c(OCC(O)CN2CCN(C(=O)c3ccccc3)CC2)c(C)c1.O=C(O)C(=O)O (stereo not drawn),-46.4
9,COC(=O)c1ccc(C(c2c(N)n(CC(C)C)c(=O)[nH]c2=O)N2CCN(c3ccccc3)CC2)cc1 (stereo not drawn),-8.97
10,O=C(Nc1nccs1)c1nc[nH]c1C(=O)NCc1ccccc1,3.34
11,O=[N+]([O-])c1ccc(Oc2cccc3cccnc23)c([N+](=O)[O-])c1,-52
12,O=C(NCc1ccc(-c2csnn2)cc1)C1CC1,7.09
13,CC#CC(=O)N1CCC(CCc2ccccc2)(C(=O)OCC)CC1,-61.4
14,Cc1ccccc1NC(=O)COc1ccc(Br)cc1CNCCCO.Cl,-15.6
15,O=C(Oc1ccc(/C=N/NC(=O)c2ccccc2F)cc1)c1ccccc1,10.3
16,COc1ccc(-c2cc(-c3ccc(O)cc3)nc(N)c2C#N)cc1,3.91
17,NC(=O)c1ccc(NCC2CCCO2)c([N+](=O)[O-])c1 (stereo not drawn),12.7
18,CN(C)S(=O)(=O)c1cccc(NC(=O)CNC2CCCCC2)c1.O=C(O)C(=O)O,5.24
19,CN(C)S(=O)(=O)c1ccc(NC(=O)N2CCN(c3cccc(C(F)(F)F)c3)CC2)cc1,7.83
20,CCN1CC(CN(C)Cc2cn(-c3ccc(C)cc3)nc2-c2ccc(F)cc2)CC1=O (stereo not drawn),-35.1
21,Cc1ccc(C2=NS(=O)(=O)N(C)C(C(=O)NCc3ccc(F)cc3)=C2)cc1,-28.4
22,Cc1ccc(-c2csc(NC(=O)c3ccco3)n2)cc1C,-15.6
23,O=C(NC1CCCC1)C1CCN(C(=O)c2cccc(Cl)c2)CC1,-6.41

row,Structure (SMILES),"hERG current change (%, negative = inhibition) at 10uM [%]"
1,COc1cc(OC)nc(NC2OC(=O)c3ccccc32)n1 (stereo not drawn),0.248
2,CCc1c(C)sc(NC(=S)N2CCN(C(=O)C3CCCO3)CC2)c1C(=O)OC (stereo not drawn),-13
3,O=C1CC2C(=O)NCCN2C(=NC(=O)c2ccc(Cl)cc2)N1 (stereo not drawn),-15.7
4,Clc1ccc(C2CC(c3ccccc3)Nc3ncnn32)cc1 (stereo not drawn),-64.4
5,O=C(NCCO)/C(=C/c1ccc(Br)cc1)NC(=O)c1cccs1,-14
6,CNC(=O)NC(=O)C(C)OC(=O)c1cc2c(s1)CCCCC2 (stereo not drawn),-7.89
7,COc1ccc(-c2nc(CS(=O)CC(=O)NCc3cccnc3)c(C)o2)cc1OC (stereo not drawn),-2.9
8,O=C(Nc1cccc(S(=O)(=O)N2CCCCC2)c1)c1ccc2c(=O)n3c(nc2c1)CCCCC3,-64.5
9,O=C(N/N=C/c1ccccn1)c1ccccc1,2.75
10,CC1CCCN(S(=O)(=O)c2cc3c4c(c2)CCN4C(=O)CC3)C1 (stereo not drawn),-6.07
11,CCCCc1nc(SCC(=O)Nc2cccc(Cl)c2)n[nH]1,-4.4
12,Cc1ccc2nc(-c3ccccc3)nc(SC(C)C(=O)NCc3cccs3)c2c1 (stereo not drawn),11.7
13,Cc1cccc(N2CCN(C(=O)c3ccc(CS(=O)Cc4cccc(Cl)c4)o3)CC2)c1C (stereo not drawn),-13.5
14,O=S(=O)(c1ccccc1)N1CCN(c2cc(-c3ccccc3)nc3ncnn23)CC1,-11.8
15,CC(=O)NCCC(=O)Nc1nc(-c2cccs2)c(-c2cccs2)s1,-6.66
16,Cc1ccc(-n2c(N)c(C(=O)NCc3cccnc3)sc2=S)cc1,23.5
17,CCCOC(=O)c1[nH]c2c(c1C)C(=O)CC(c1ccc(OC)c(OC)c1)C2 (stereo not drawn),-4.07
18,O=C(NCCc1ccccc1)/C(=C\c1ccc([N+](=O)[O-])cc1)NC(=O)c1ccco1,-80.7
19,CCc1nc2ccc(C(=O)NCCCN3CCN(c4ccc(F)cc4)CC3)cc2nc1CC,-66.4
20,O=C1c2ccccc2NC(c2cccc(F)c2)N1Cc1ccco1 (stereo not drawn),-48.6
21,O=C(NCC1OCCc2ccccc21)c1ccc(NC(=O)c2cccc(Br)c2)cc1 (stereo not drawn),2.42
22,CCN(CC)CCn1c(NC(=O)c2ccc(Cl)cc2)nc2ccccc21,-31.5
23,O=C(O)CCCC(=O)OCCCCc1cccs1,-2.23

row,Structure (SMILES),"hERG current change (%, negative = inhibition) at 10uM [%]"
1,Cc1ccc2nc(NCCc3ccc(Cl)cc3)c3nncn3c2c1,8.75
2,CCOC(=O)c1ccc(NC(=S)N(CCCN2CCCCCC2)Cc2ccco2)cc1,-73.7
3,CSc1ncc(CN2CCC(C(=O)Nc3cccc(-c4cscn4)c3)CC2)cn1,-35.7
4,CC(C)=CCOc1c2occc2cc2ccc(=O)oc12,-17.9
5,O=C(N/N=C/c1coc2ccccc2c1=O)c1cccc([N+](=O)[O-])c1,26.8
6,O=C(Nc1ccc2c(c1)OCO2)Nc1ccc(Br)cn1,3.01
7,CC(C)C[C@@]12C(=O)N(c3cccc(Cl)c3)C(=O)N1[C@H](c1ccc(Br)cc1)[C@@H]1C(=O)N(C(C)(C)C)C(=O)[C@@H]12,22.7
8,Cc1cc(C)n(-c2nc(SCC(=O)O)c3c4c(sc3n2)COC(C)(C)C4)n1,2.48
9,c1ccc(-n2nnnc2NC2CCCCC2)cc1,11
10,Cl.Fc1ccc(C(c2nnnn2Cc2cccs2)N2CCN(C3CCCC3)CC2)cc1 (stereo not drawn),-67.4
11,Cc1ccc(N(CCC(=O)N2CCOCC2)S(=O)(=O)c2ccccc2)cc1,-8.57
12,O=C(CSc1nnc(SCc2ccccc2)s1)N/N=C/c1ccc(Cl)cc1Cl,-5.88
13,CNC(C)Cc1ccccc1Sc1ccc(O)cc1.Cl (stereo not drawn),-66.7
14,O=C1NC(=O)C(CCc2ccncc2)(C2CCCCC2)C(=O)N1,5.77
15,O=C(OCc1ccc([N+](=O)[O-])cc1)C1CC(=O)N(CCc2ccccc2)C1 (stereo not drawn),-69.4
16,COc1cccc(-c2nn(-c3ccccc3)cc2CN(C)Cc2c(C)nc3ccccn23)c1,-59.9
17,COc1cccc(NC(=S)NCCCN2CCOCC2)c1,16.7
18,COc1cc(/C=C(\C#N)c2nc3ccccc3[nH]2)cc(Br)c1OCc1ccccc1,0.571
19,NC(=S)N/N=C1/CCSc2ccc3ccccc3c21,-23.4
20,COc1ccc(-c2nnc(Nc3ccc(OC)c(C(=O)N4CCCCC4)c3)c3ccccc23)cc1,-39.3
21,COc1cc(CN2CCCC(C(=O)c3ccc(SC)cc3)C2)cc(Cl)c1O (stereo not drawn),-72.8
22,C=CCn1c(SCc2cccc(OC)c2)nnc1-c1ccncc1,-15.5
23,Cc1ccc(CNS(=O)(=O)c2cc3c4c(c2)CCN4C(=O)CC3)cc1,-29.4

row,Structure (SMILES),"hERG current change (%, negative = inhibition) at 10uM [%]"
1,O=C(NCCc1ccccc1)C1CCN(S(=O)(=O)N2CCCCC2)CC1,2.19
2,O=C(Nc1cccc(C(F)(F)F)c1)NC1CCCCC1,-3.18
3,N#Cc1ncccc1CCc1cccc(Cl)c1,-11.1
4,CNCCc1ccc(O)c(O)c1.Cl,12.7
5,Cc1cccc(NC(=O)CN2CCN(C(=O)c3c(C)nn(Cc4ccccc4)c3C)CC2)c1C,-20.4
6,O=[N+]([O-])c1ccc(Sc2n[nH]c(-c3ccncc3)n2)nc1,14.4
7,O=C(COc1ccc(S(=O)(=O)N2CCOCC2)cc1)Nc1ccc(Cl)c(C(F)(F)F)c1,-13.1
8,O=C(CC1SC(N2CCCCC2)=NC1=O)Nc1ccc(C(=O)O)cc1 (stereo not drawn),22.1
9,C/C=C(/C)C(=O)O[C@@H]1c2c(ccc3ccc(=O)oc23)O[C@@H]1C(C)(C)OC(=O)/C(C)=C\C,-0.936
10,C[C@H]1CCC[C@H](O)CCCCCc2cc(O)cc(O)c2C(=O)O1,-51
11,Cc1nn(Cc2ccc(Cl)cc2Cl)c(C)c1NC(=O)NC12CC3CC(CC(C3)C1)C2,7.38
12,Cn1c(CNC(=O)c2ccc(Cl)cc2)nnc1SCC(=O)N1CCOCC1,15.4
13,O=S(=O)(/N=C(/NS(=O)(=O)c1ccccc1)c1ccccc1)c1ccccc1,20
14,O=C(Nc1ccc(F)c(Cl)c1)c1ccc2c(=O)n3c(nc2c1)CCCCC3,-36.6
15,Cn1c(=O)cc(OCC(=O)NCCCN2CCN(c3cccc(Cl)c3)CC2)c2ccccc21,-50.8
16,O=C(c1cccc(C(=O)N2CCN(c3ccccc3F)CC2)c1)N1CCN(c2ccccc2F)CC1,-2.32
17,O=C(OCC(=O)N1CCOCC1)c1ccccc1Cc1ccccc1,-35.2
18,Cn1cc(CN2CCCC(CO)(Cc3ccccc3)C2)cn1 (stereo not drawn),4.27
19,CC1Cc2ccccc2N1C(=S)Nc1cccc(S(=O)(=O)N(C)C)c1 (stereo not drawn),2.06
20,Nc1nc(Cn2nnc(-c3ccccc3Cl)n2)nc(N2CCOCC2)n1,-54.4
21,O=C(O)c1ccc(Oc2ccccc2)o1,23.2
